Laboratory results as given in PubChem BioAssay AID624405 (Broad Institute, 2012).
Out of some 1,900 compounds screened, about 250 (13%) were called active. Inconclusive results (about 4%) are left out.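 The calls were made as follows: active = fitted curve reaches 40% rescue activity at or below the top valid dose, in every test run; inconclusive = test runs disagree, some active and some inactive; inactive = every run misses the threshold or moves the wrong way.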 Not all results are given here. Entries with a potency or affinity are not part of this list.

Experiment: suppressors of statin myotoxicity in myotubes, dose response, cell-based, C2C12 myotubes, ATP luminescence, cherry pick (AID 624405);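 also: myotubes are challenged with simvastatin at 10 µM to lower ATP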
Settings: C2C12 myotubes + simvastatin, 48 h, scaled: DMSO wells 0, geranylgeraniol wells 100; series mostly up to 19.5 µM

With `COc1ccc(CN(C)C[C@@H]2Oc3ccc(NS(=O)(=O)c4ccc(C)cc4)cc3CC(=O)N([C@H](C)CO)C[C@H]2C)cc1` as the molecule, how does the outcome read?
Its outcome is “inactive”.

With `C[C@H]1CN([C@@H](C)CO)C(=O)Cc2cc(NS(=O)(=O)c3cn(C)cn3)ccc2O[C@@H]1CN(C)Cc1ccc(-c2ccccc2)cc1` as the molecule, how does the outcome read?
Its outcome is “inactive”.

With `COc1ccc(CN(C)C[C@H]2Oc3ccc(NS(=O)(=O)c4ccccc4)cc3CC(=O)N([C@@H](C)CO)C[C@@H]2C)cc1` as the molecule, how does the outcome read?
Its outcome is “inactive”.

With `C[C@@H]1CN([C@H](C)CO)C(=O)Cc2cc(NS(=O)(=O)c3cccs3)ccc2O[C@@H]1CN(C)Cc1ccc(-c2ccccc2)cc1` as the molecule, how does the outcome read?
The outcome was “inactive”.

With `C[C@@H]1CN([C@@H](C)CO)C(=O)Cc2cc(NS(=O)(=O)c3ccc(F)cc3)ccc2O[C@H]1CN(C)Cc1ccc(-c2ccccc2)cc1` as the molecule, how does the outcome read?
Its outcome is “inactive”.

For `Cc1ccc(S(=O)(=O)Nc2ccc3c(c2)CC(=O)N([C@H](C)CO)C[C@@H](C)[C@H](CN(C)Cc2ccc(-c4ccccc4)cc2)O3)cc1`, which outcome is on record?
The outcome was “inactive”.

With `Cc1ccc(S(=O)(=O)Nc2ccc3c(c2)CC(=O)N([C@@H](C)CO)C[C@@H](C)[C@H](CN(C)Cc2ccc(Oc4ccccc4)cc2)O3)cc1` as the molecule, how does the outcome read?
Its outcome is “inactive”.

Which outcome does the source give for `COc1ccc(S(=O)(=O)Nc2ccc3c(c2)CC(=O)N([C@H](C)CO)C[C@@H](C)[C@H](CN(C)Cc2ccccc2)O3)cc1` here?
Its outcome is “inactive”.

For `COc1ccc(CN(C)C[C@H]2Oc3ccc(NS(=O)(=O)c4ccc(F)cc4)cc3CC(=O)N([C@@H](C)CO)C[C@@H]2C)cc1`, which outcome is on record?
Its outcome is “inactive”.

With `COC(=O)CCC(=O)Nc1sc(C)c(C)c1C(N)=O` as the molecule, how does the outcome read?
The outcome was “inactive”.

For `C[C@@H]1CCCCO[C@@H](CN(C)C(=O)C2CCCCC2)[C@H](C)CN([C@@H](C)CO)C(=O)c2cc(NS(=O)(=O)c3ccccc3)ccc2O1`, which outcome is on record?
Its outcome is “inactive”.

Which outcome does the source give for `COc1ccc(CN2[C@@H]3CNc4ccccc4[C@@H]3[C@@H]2CO)cc1` here?
Its outcome is “inactive”.

With `C[C@@H]1CCCCO[C@H](CN(C)C(=O)NC2CCCCC2)[C@H](C)CN([C@@H](C)CO)C(=O)c2cc(NC(=O)Nc3cccc4ccccc34)ccc2O1` as the molecule, how does the outcome read?
Its outcome is “inactive”.

With `C[C@H](CO)N1C[C@H](C)[C@@H](CN(C)Cc2ccc(Oc3ccccc3)cc2)Oc2ccc(NC(=O)Cc3cn(C)c4ccccc34)cc2CC1=O` as the molecule, how does the outcome read?
Its outcome is “inactive”.

With `O=C(OCC(=O)N1CCOCC1)c1ccccc1SCC(=O)N1CCCC1` as the molecule, how does the outcome read?
The outcome was “inactive”.

With `C[C@H](CO)N1C[C@H](C)[C@@H](CN(C)Cc2ccc(C(F)(F)F)cc2)Oc2ccc(NS(=O)(=O)c3cccs3)cc2CC1=O` as the molecule, how does the outcome read?
The outcome was “inactive”.

For `CC(=O)N1CCN(c2nnnn2-c2ccccc2)CC1`, which outcome is on record?
The outcome was “inactive”.

For `COCc1cc(C)nc(N2CCN(Cc3ccccc3)CC2)c1C#N`, which outcome is on record?
Its outcome is “inactive”.

With `COc1ccc(S(=O)(=O)Nc2ccc3c(c2)C(=O)N([C@@H](C)CO)C[C@@H](C)[C@H](CN(C)C(=O)c2ccccc2)OCCCC[C@@H](C)O3)cc1` as the molecule, how does the outcome read?
Its outcome is “inactive”.

Which outcome does the source give for `COc1ccc2[nH]c(=O)c(CN(CCc3ccccc3)C(C)=O)cc2c1` here?
Its outcome is “inactive”.

With `COc1ccc2[nH]c(=O)c(CNc3ccc(C)c(C)c3)cc2c1` as the molecule, how does the outcome read?
The outcome was “inactive”.

For `CC(=O)N1C=CN(C(C)=O)C(c2cn(C)c3ccccc23)C1c1cn(C)c2ccccc12` (configuration not stated), which outcome is on record?
Its outcome is “inactive”.

With `Cc1cc(C)nc(NC(=NCCc2c[nH]c3ccccc23)NC(=O)c2ccco2)n1` as the molecule, how does the outcome read?
The outcome was “inactive”.

For `O=C(Cc1coc(-c2ccc(F)cc2)n1)Nc1ccccc1`, which outcome is on record?
Its outcome is “inactive”.

With `CCCCCNC(=O)C1CC=CCC1C(=O)O` (configuration not stated) as the molecule, how does the outcome read?
The outcome was “inactive”.

With `C[C@H]1CN([C@@H](C)CO)C(=O)Cc2cc(NC(=O)CCCCCC(=O)Nc3ccccc3N)ccc2O[C@@H]1CN(C)CC1CCCCC1` as the molecule, how does the outcome read?
Its outcome is “inactive”.

With `C[C@@H]1CN([C@H](C)CO)C(=O)Cc2cc(NC(=O)CCCCCC(=O)Nc3ccccc3N)ccc2O[C@H]1CN(C)CC1CCCCC1` as the molecule, how does the outcome read?
The outcome was “inactive”.

With `COc1ccc(S(=O)(=O)N(C)C[C@@H]2OCCCC[C@H](C)Oc3ccc(NC(=O)Nc4ccc(C(F)(F)F)cc4)cc3C(=O)N([C@@H](C)CO)C[C@@H]2C)cc1` as the molecule, how does the outcome read?
Its outcome is “inactive”.

With `OC[C@H]1[C@@H]2c3ccccc3NC[C@@H]2N1Cc1ccccc1Cl` as the molecule, how does the outcome read?
Its outcome is “inactive”.

With `CCOc1ccccc1OCCOc1ccccc1CC` as the molecule, how does the outcome read?
The outcome was “inactive”.

For `COc1ccc(NC(=O)N(C)C[C@@H]2OCCCC[C@@H](C)Oc3ccc(NS(=O)(=O)c4c(C)noc4C)cc3C(=O)N([C@H](C)CO)C[C@H]2C)cc1`, which outcome is on record?
The outcome was “inactive”.

Which outcome does the source give for `C[C@@H]1CN([C@@H](C)CO)C(=O)c2cc(NC(=O)Cc3cn(C)c4ccccc34)ccc2O[C@H]1CN(C)S(=O)(=O)c1cccs1` here?
Its outcome is “inactive”.

Which outcome does the source give for `CC(C)(C)c1cc(C(F)(F)F)c(C#N)c(=O)[nH]1` here?
Its outcome is “inactive”.

For `C=CCn1c(COc2ccc(Cl)cc2)nnc1SCC(=O)c1c(N)n(C)c(=O)n(C)c1=O`, which outcome is on record?
Its outcome is “inactive”.

With `COc1ccc(S(=O)(=O)Nc2ccc3c(c2)CC(=O)N([C@H](C)CO)C[C@@H](C)[C@@H](CN(C)Cc2ccc(C(F)(F)F)cc2)O3)cc1` as the molecule, how does the outcome read?
The outcome was “inactive”.

For `CCOC(=O)C1CCN(C=Nc2cc(C)on2)CC1`, which outcome is on record?
The outcome was “inactive”.

Which outcome does the source give for `COc1ccc(S(=O)(=O)Nc2ccc3c(c2)C(=O)N([C@@H](C)CO)C[C@H](C)[C@@H](CN(C)S(=O)(=O)c2ccc(F)cc2)OCCCC[C@H](C)O3)cc1` here?
The outcome was “inactive”.

Which outcome does the source give for `NC(=O)C1CCN(Cc2nc3cc(Cl)ccc3c(=O)[nH]2)CC1` here?
Its outcome is “inactive”.

With `C[C@@H]1CCCCO[C@@H](CN(C)C(=O)Nc2cccc3ccccc23)[C@H](C)CN([C@@H](C)CO)C(=O)c2cc(NS(=O)(=O)c3ccc(Cl)cc3)ccc2O1` as the molecule, how does the outcome read?
The outcome was “inactive”.

With `CCC/C(=C1/c2ccccc2C(=O)N1c1ccccc1)c1ccc2c(c1)OCCO2` as the molecule, how does the outcome read?
The outcome was “inactive”.

With `C[C@H](CO)N1C[C@H](C)[C@@H](CN(C)Cc2ccccc2F)Oc2ncc(C3=CCCCC3)cc2C1=O` as the molecule, how does the outcome read?
The outcome was “inactive”.

For `C[C@@H]1CN([C@H](C)CO)C(=O)Cc2cc(NC(=O)Cc3cn(C)c4ccccc34)ccc2O[C@H]1CN(C)Cc1ccc(-c2ccccc2)cc1`, which outcome is on record?
Its outcome is “inactive”.

With `COc1ccc(CNc2ncnc3cc(OC)c(OC)cc23)cc1` as the molecule, how does the outcome read?
The outcome was “inactive”.

Which outcome does the source give for `COc1ccccc1CNc1ncnc2c1nnn2Cc1ccccc1` here?
The outcome was “inactive”.

Which outcome does the source give for `CC(c1ccco1)N(C(=O)Nc1ccc(Cl)cc1)c1ccccn1` (configuration not stated) here?
Its outcome is “inactive”.

With `COc1ccc(-n2nnnc2SCC(=O)N2CCCc3ccccc32)cc1OC` as the molecule, how does the outcome read?
Its outcome is “inactive”.

With `COc1ccccc1-c1nnc(SCC(=O)N2CC(C)CC(C)C2)o1` (configuration not stated) as the molecule, how does the outcome read?
Its outcome is “inactive”.
